# In paper doi:10.1101/2025.02.07.636106:
# Target: Sodium/potassium-transporting ATPase subunit beta-3 (UniProt P54709)
# Assay: cross-link between two proteins; co-fractionation; cross-linking mass spectrometry
substance,measurement,value
"Sodium/potassium-transporting ATPase subunit alpha-1, P05023",listed as a hit,yes
